# In PubChem BioAssay AID504850 (National Center for Advancing Translational Sciences (NCATS), 2011):
# In all, about 2,300 compounds went through this assay and about 1,200 (52%) were called active. Inconclusive results (about 34%) are left out. The set was probably picked from earlier hits. This is one part of the list. Unmarked numbers belong to inactive results. Calls come from the whole dose curve; as a rule, active = well fitted inhibition curve with a large enough effect; inconclusive = small, poorly fitted or top-dose-only effect, or effect the other way; inactive = no such curve, though single readings can be large or run the other way.
# Assay: Confirmation screen for delayed death inhibitors of the malarial parasite plastid, 48 hour incubation; note: nearly all actives have a fitted effect of over 65% in size
# Settings: P. falciparum-infected erythrocytes, luciferase growth; series mostly up to 28.7 µM; activity change, negative = inhibition: at the top concentration
# Method in brief: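 Erythrocytes infected with luciferase-expressing P. falciparum (2% hematocrit, 0.1% parasitemia) incubated with compounds 48 hours at 37 C, 5% CO2, in RPMI/Albumax. Growth inhibition scored as reduced luminescence after detection reagent.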
# % is set by controls: 0 for no effect and ±100 for the full control effect; potency is the fitted concentration of half-maximal effect.
SMILES,Potency,"activity change, negative = inhibition [%]"
CCOC(=O)CC(Nc1nc(N2CCOCC2)nc(N2CCOCC2)n1)c1ccccc1Cl (stereo unspecified),6.31 µM (active),
COc1cccc(Nc2ccc(N3CCCCC3)cc2)c1OC,6.31 µM (active),
COc1ccc(Nc2nnc(-c3ccc(C)cc3)c3ccccc23)cc1C(=O)N1CCCCC1,2.51 µM (active),
Cn1c(=O)c(=O)n(C)c2cc(N3CCCCC3)c(NS(=O)(=O)c3ccc(Br)cc3)cc21,11.2 µM (active),
CC1CCN(C(=O)Cn2cc(C(=O)c3ccco3)c3ccccc32)CC1,14.1 µM (active),
Oc1cccc2ccc(/C=C/c3ccccc3Br)nc12,2.82 µM (active),
O=C(NC1CCCCC1)c1ccc(CS(=O)Cc2ccccc2Cl)o1 (stereo unspecified),12.6 µM (active),
Cc1[nH]c(C)c(S(=O)(=O)N2CCN(c3cccc(C(F)(F)F)c3)CC2)c1C(=O)N1CCCCC1,,-17.5
COc1ccc2nc3oc(C(=O)NCc4cccs4)cc3cc2c1,3.55 µM (active),
CCN(CCN1CCCC1)C(=O)c1cc(COc2ccccc2SC)on1,15.8 µM (active),
Cc1cc(C(C)(C)C)cc(C)c1CCNC(=O)c1c(C)noc1C,12.6 µM (active),
Cc1c(OCC(=O)NCc2cccnc2)ccc2c3c(c(=O)oc12)CCCC3,10 µM (active),
CCn1c2ccccc2c2cc(Nc3cc(C)nc4ncnn34)ccc21,0.251 µM (active),
CCNc1ccc(Br)cc(C(=O)/C=C/c2c(Cl)cccc2Cl)c1=O,10 µM (active),
O=C1NC(=S)S/C1=C\C=C\c1ccc([N+](=O)[O-])o1,1.78 µM (active),
Cc1ccc(-c2csc(SCC(=O)c3c(N)n(C4CC4)c(=O)[nH]c3=O)n2)cc1,,-4.3
Cc1ccc(CS(=O)(=O)Cc2ccc(C(=O)NC3CCCC3)o2)cc1,11.2 µM (active),
COc1cc([N+](=O)[O-])c(OC)cc1SCc1n[nH]c(=S)n1-c1ccc(F)cc1,14.1 µM (active),
NCCCNc1nc(N)c([N+](=O)[O-])c(NC2CCCCC2)n1,3.98 µM (active),
CC(C)Cc1ccc(C(=O)Nc2ccc(Cc3ccncc3)cc2)o1,12.6 µM (active),
CCOC(=O)C1CCCCN1Cc1cccc(OCc2ccccc2)c1 (stereo unspecified),14.1 µM (active),
Cc1ccc2cc(C)c(SCC(=O)NCc3ccco3)nc2c1,,-22.8
O=C(OCC(=O)N1CCN(c2ccccc2)CC1)c1cc(Cl)ccc1[N+](=O)[O-],,3.6

SMILES,Potency,"activity change, negative = inhibition [%]"
CC(=O)c1ccc(NC(=O)C[n+]2cccc(C)c2)cc1,,-2.21
COc1ccc(C)cc1N(CC(=O)Nc1ccc(S(=O)(=O)N2CCCC2)cc1)S(C)(=O)=O,15.8 µM (active),
Cc1c(CCO)sc[n+]1CC(=O)OCCC12CC3CC(CC(C3)C1)C2,8.91 µM (active),
CCC1CCC(C(=O)NC(CCSC)C(=O)NCCN(CC(C)C)CC(C)C)CC1 (stereo unspecified),12.6 µM (active),
O=C(c1ccc(S(=O)(=O)Cc2ccccc2Cl)c([N+](=O)[O-])c1)N1CCOCC1,10 µM (active),
CCOC(=O)[C@H]1[C@H]2COc3cc(OC)ccc3[C@@H]2N2C(=O)N(c3ccc(Cl)cc3)C(=O)[C@@]12C,12.6 µM (active),
O=C(c1ccc(OC2CCN(Cc3ccccc3OC(F)F)CC2)cc1)N1CCCC1,2.24 µM (active),
CCn1c(=O)cc(C(=O)OC)sc1=Nc1ccc(F)c(F)c1,,-21.8
CCCc1cc(NCCCN2CCOCC2)n2c(nc3ccccc32)c1C#N,8.91 µM (active),
COc1ccc(S(=O)(=O)NCc2ccco2)cc1-c1nnc2c3ccccc3c(C)nn12,11.2 µM (active),
CCCCCCCCCC[n+]1cccc2c3ccccc3ccc21,0.891 µM (active),
CC[C@]1([C@H]2O[C@@H]([C@@H]3O[C@](O)(CO)[C@@H](C)C[C@H]3C)C[C@H]2C)CC[C@@H]([C@]2(C)CC[C@@]3(C[C@@H](O)[C@@H](C)[C@@H]([C@H](C)[C@H](OC)[C@H](C)C(=O)O)O3)O2)O1,0.141 µM (active),
Cc1onc(-c2ccccc2Cl)c1C(=O)N1CCC(Cc2ccccc2)CC1,15.8 µM (active),
COc1ccccc1CNC(=O)CN1C(=O)NC(c2ccccc2)(c2ccc(C)c(C)c2)C1=O (stereo unspecified),12.6 µM (active),
Cc1ccc(NC(=O)c2nnn(CC(=O)Nc3ccc4c(c3)OCO4)c2N)cc1C,,-13.9
Cc1ccc2[nH]c3c(c2c1)CCCC3NC(=O)CCl (stereo unspecified),4.47 µM (active),
Cc1ccc(Nc2cc(C)nc3ccc(C)cc23)cc1,10 µM (active),
CCCc1c(CC)c(=N)c2ccccc2n1C,0.282 µM (active),
COc1ccc(CCNC(=O)C(=O)NCC2OCCN2S(=O)(=O)c2ccc3c(c2)OCCO3)cc1OC (stereo unspecified),11.2 µM (active),
CCOC(=O)c1cnc2c(C)c(Cl)ccc2c1NCCCN1CCOCC1,14.1 µM (active),
O=S(=O)(c1ccc(OCc2ccc(Br)cc2)cc1)N1CCOCC1,11.2 µM (active),
O=C(CNC(=O)c1cccc(S(=O)(=O)N2CCc3ccccc32)c1)Nc1ccc(F)c(F)c1F,12.6 µM (active),
CC(C)NC(=O)c1onc(CSc2ccc(C(C)C)cc2)c1C(=O)O,,-21.4

SMILES,Potency,"activity change, negative = inhibition [%]"
Cc1ccc(C)c(-c2nnc(OCC(=O)Nc3cc(C)on3)c3ccccc23)c1,14.1 µM (active),
Cc1cccc(N(Cc2ccccc2)C(=O)CSC(C)C(=O)Nc2cc(C)on2)c1 (stereo unspecified),11.2 µM (active),
O=C(CCCN1C(=O)/C(=C\c2ccco2)SC1=S)Nc1ccc2ccccc2c1,,-5.51
CC(=O)/C=C/c1ccc2ccccc2n1,12.6 µM (active),
Cc1cccc(C)c1N1CCN(C(=O)c2ccc3c(c2)OCO3)CC1,15.8 µM (active),
CCOC(=O)NC(=O)COC(=O)c1ccc(O)cc1,,-10.4
CCOC(=O)c1ccc2c(c1)n(CC)c(/C=C/N(C)c1ccccc1)[n+]2CC,0.447 µM (active),
Cc1ccc2c(c1)cc(C(=O)NCc1ccccc1)n2C,,-7.89
O=C(Cn1ncc2c3ccccc3n(Cc3cccc(Cl)c3)c2c1=O)NCc1ccccn1,14.1 µM (active),
CCN(CC)CCNC(=O)C1c2cc(OC)c(OC)cc2C(=O)N2CCc3ccccc3C12 (stereo unspecified),7.08 µM (active),
CC(C)C(=O)N1CCN(c2ccc(NC(=O)c3ccc([N+](=O)[O-])o3)cc2)CC1,8.91 µM (active),
O=C(/C=C/c1ccncc1)c1ccc(NC(=O)c2ccccc2F)cc1,12.6 µM (active),
Cc1c(OCC(=O)NCC(O)c2ccccc2)ccc2c3c(c(=O)oc12)CCC3 (stereo unspecified),14.1 µM (active),
CCOC(=O)C(=Cc1ccc(Br)cc1)C(=O)OCC,10 µM (active),
CC1CN(c2nc(-c3ccc(Br)cc3)nnc2-c2ccccc2)CC(C)N1 (stereo unspecified),3.98 µM (active),
Cc1ccc(-c2nnc(SCC(=O)N/N=C/c3cccs3)n2-c2ccc(C)cc2)cc1,11.2 µM (active),
Cc1cc(=O)oc2ccc(OCC(=O)N3CCc4ccccc43)cc12,10 µM (active),
COc1cccc2cc(C(=O)NCc3ccc(Cl)cc3)c(=N)oc12,,-13.6
O=c1[nH]c(C(F)(F)F)nc2ccc3ccccc3c12,,-8.91
CCOc1ccccc1NC(=O)c1cc(S(=O)(=O)NCc2ccco2)ccc1F,12.6 µM (active),
CCOC(=O)CSc1nnc(NC(=O)c2cccc([N+](=O)[O-])c2)s1,12.6 µM (active),
Cc1c(C(c2ccc(Br)cc2)c2c(C)n(C)n(-c3ccccc3)c2=O)c(=O)n(-c2ccccc2)n1C,12.6 µM (active),
CCCn1c(CN2CCN(C(=O)OCC)CC2)nc2cc(NC(=O)C(C)C)ccc21,11.2 µM (active),

SMILES,Potency,"activity change, negative = inhibition [%]"
CCOc1ccc(C2C3=C(Nc4nc(N)[nH]c(=O)c42)c2ccccc2C3=O)cc1 (stereo unspecified),14.1 µM (active),
COc1ccc(CC(=O)NNC(=O)CN(C)S(=O)(=O)c2ccc(Cl)cc2)cc1OC,,-28.2
CN1CCN(C(=O)CCN2C(=O)/C(=C\c3ccc(Cl)cc3)SC2=S)CC1,,-20.3
CCc1ccc(C2c3[nH]c4ccccc4c3CCN2C(=O)c2cc(C)nn2C)cc1 (stereo unspecified),5.01 µM (active),
Cc1oc(-c2ccccc2Cl)nc1Cn1cccc1C1=NC(c2ccccc2)CO1 (stereo unspecified),12.6 µM (active),
CSc1ccc(CNc2cccc3ccccc23)cc1,,-25.2
Cc1cccc(NC(=O)CSc2nc3ccccc3nc2N2CCCCC2)c1,11.2 µM (active),
O=C(CCl)Nc1ccc2c(c1)OCO2,2.24 µM (active),
COc1ccc(-c2c(C(C)=O)c(C)n(C)c2C)cc1,12.6 µM (active),
O=C(CCC1CCCCC1)NCCN1C2=NC[C@H](Cc3ccccc3)N2C[C@H]1Cc1ccc(O)cc1,11.2 µM (active),
Cc1c(NC(=O)C(C)Sc2nccn2C)c(=O)n(-c2ccccc2)n1C (stereo unspecified),,-5.16
CCCCN(CCCC)CCC(O)c1cc2c(Cl)cc(Cl)cc2c2cc(C(F)(F)F)ccc12 (stereo unspecified),0.0316 µM (active),
Cc1ccc(C(=O)Nc2ccccc2SCC2CSc3nc4ccccc4c(=O)n32)cc1 (stereo unspecified),11.2 µM (active),
Cc1cccc(NC(=O)Cc2coc3ccc4ccccc4c23)n1,12.6 µM (active),
N#Cc1c(SCC(=O)Nc2ccc(C(F)(F)F)cc2)sc2c(O)cc(=O)[nH]c12,0.316 µM (active),
COc1ccccc1NC(=O)Cn1cnc2sc(C(=O)Nc3ccc(OC)c(OC)c3)c(C)c2c1=O,12.6 µM (active),
CCS(=O)(=O)c1nc(S(=O)(=O)c2ccc(C)cc2)c(N2CCC3(CC2)OCCO3)s1,12.6 µM (active),
CC(=O)c1c(C)[nH]c(C(=O)COC(=O)COc2ccccc2F)c1C,,-4.9
CCOC(=O)c1c(-c2ccc(-c3ccccc3)cc2)csc1NC(=O)c1cccc(N2C(=O)CCC2=O)c1,5.01 µM (active),
CC1CN(C(=O)N2c3ccccc3Sc3ccccc32)CC(C)O1 (stereo unspecified),14.1 µM (active),
CCCN1CCC(NC(=O)CC2C(=O)NCCN2Cc2cccc(OC)c2)CC1 (stereo unspecified),,-4.3
O=C(Nc1nnc(SCC(=O)N2CCCC2)s1)C1CC(=O)N(c2ccc(F)cc2)C1 (stereo unspecified),11.2 µM (active),
